An excerpt weighted towards active compounds, which were near 3.2% of everything screened.
TcdB GH inh: inhibitors of Clostridioides difficile toxin B glycohydrolase; inhibition, % at 9.99 µM; 350,000 compounds, 0.24% hits; TcdB glycohydrolase enzymatic assay, plate reader; AID 652162; in the data active = inhibition above about 10%
PrPC TRFRET: reduces human prion protein on the cell surface. cell surface PrPC, TR-FRET read-out. inhibition, % at 13.8 µM. 370,000 compounds, 0.43% hits. P04156. AID 720596; in the data active = inhibition above about 24%; also: 0% = median of the test wells and 100% = reference compound wells
FBA Mtb inh: inhibitors of M. tuberculosis fructose-bisphosphate aldolase | 360,000 compounds, 2.3% hits | inhibition, % at 1 µM | purified M. tuberculosis FBA, fluorescence read-out | P9WQA3; in the data active = inhibition above about 27%;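 also: 0% = vehicle and 100% = reference inhibitor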
GDH-TPI counter: inhibits GDH-TPI coupling enzymes, artifact for Mtb FBA screen; GDH-TPI coupled enzyme counterscreen, NADH absorbance; inhibition, % at 4.8 µM; 360,000 compounds, 1.2% hits; in the data active = inhibition above about 30%;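 also: 0% = DMSO wells and 100% = wells lacking the enzyme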
Yp Topo-I inh: blocks Yersinia pestis topoisomerase I activity; Y. pestis Topo-I cleavage product accumulation, plate reader; activity, % at 10 µM; 360,000 compounds, 0.064% hits; in the data active = activity above about 50%, passing the limit was not always enough
PrPC TRFRET cf: cell surface PrPC inhibition, TR-FRET confirmation; shares compounds with PrPC TRFRET; inhibition, % at 13.8 µM; 1,500 compounds, 65% hits; AID 743200; cell surface PrPC level; in the data active = inhibition above about 25%
LD9 cytotox: LD9 cell cytotoxicity, PrPc inhibitor counter-screen | shares compounds with PrPC TRFRET | LD9 cells cytotoxicity, luminescence viability | inhibition, % at 13.8 µM | 1,500 compounds, 29% hits | AID 743201; in the data active = inhibition above about 9.5%
Starred values were filed as active, the others as inactive; . = not tested or not shown.

SMILES	TcdB GH inh	PrPC TRFRET	FBA Mtb inh	GDH-TPI counter	Yp Topo-I inh	PrPC TRFRET cf	LD9 cytotox
Cc1ccc(-n2nc3c(=S)[nH]nc(C)c3c2C)cc1	.	111*	4	12	1	122*	0
Cc1cc(NC(=O)CCC(=O)N(c2ccccc2)C(C(=O)NC2CCCC2)c2cccs2)no1 (configuration not stated)	.	63*	0	-1	5	59*	-2
Cn1c(=O)c2cc(NC(=O)NCc3ccccc3)ccc2n1Cc1cccc(C(F)(F)F)c1	-2	25*	138*	12	31	15	-3
O=C(NCC1CC1)[C@H]1[C@H](CO)[C@H]2Cn3c(cccc3=O)[C@H]2N1Cc1cccc(F)c1	1	.	.	.	.	.	.
Cc1cc2cc(CNC(=O)C(C)Oc3ccccc3)ccc2n1C (configuration not stated)	-1	36*	1	6	-1	20	-5
CCN1CCc2c(sc(NC(=O)c3ccc(S(=O)(=O)N4CCCCCC4)cc3)c2C(=O)NC)C1	1	52*	-1	3	8	-24	-3
CCC(=O)N(C)C[C@H]1Oc2cc(-c3ccc(C#N)cc3)ccc2S(=O)(=O)N([C@H](C)CO)C[C@H]1C	0	.	.	.	.	.	.
C[C@@H]1CN([C@H](C)CO)C(=O)c2cc(NC(=O)Nc3ccc4c(c3)OCO4)ccc2O[C@H]1CN(C)S(C)(=O)=O	0	.	.	.	.	.	.
N#Cc1nc(Cc2cccc3ccccc23)oc1NCCCN1CCOCC1	-1	-2	-2	5	14	.	.
O=C(Nc1ccc2c(c1)[C@H]1C[C@H](CC(=O)N3CCCCC3)O[C@H](CO)[C@H]1O2)C1CCC1	1	.	.	.	.	.	.
Cc1ccc2c(c1)[C@H]1[C@H](CO2)[C@H](c2ccccc2)[C@]2(C)C(=O)Nc3cc(F)c(F)cc3C(=O)N12	2	29*	-2	4	12	19	-6
Cc1cc(C)c2nc(SCC(=O)NNC(=O)c3ccco3)c(C)cc2c1	1	44*	-2	-2	12	45*	-2
CN1C(=O)C(C)(C)c2cc(S(=O)(=O)N3CCCC(C(=O)NCc4ccc(Cl)cc4)C3)ccc21 (configuration not stated)	0	41*	1	8	16	45*	-2
COc1ccc2nc(-c3ccccn3)[nH]c2c1	0	3	9	20	1	.	.
Cc1cc2ccccc2n1CCNC(=O)C(C)(C)C	1	39*	1	0	16	12	-3
CCCn1c(N)c(C(=O)CSc2nncs2)c(=O)[nH]c1=O	0	55*	-3	0	2	67*	-5
Cc1ccc(Cc2c(-c3ccco3)nc3c(C)cc(Br)cn23)cc1	-3	37*	4	.	.	56*	-2
COc1ccc(N(C(C)C(=O)N2CCCC2)S(C)(=O)=O)cc1 (configuration not stated)	1	50*	-1	-6	-20	0	-8
C[C@H](CO)N1C[C@H](C)[C@H](CN(C)S(=O)(=O)c2ccc(F)cc2)Oc2c(NC(=O)Nc3ccc(F)cc3)cccc2C1=O	1	.	.	.	.	.	.
Cc1ccc2nc3c(c(Nc4cccc(O)c4)c2c1)CCC3	2	25*	-3	4	-4	16	16*
OC[C@@H]1CN(Cc2ccc(Cl)cc2)C[C@H](n2cnc3c(NC4CCC4)ncnc32)O1	-1	26*	0	-1	12	23	-6
Cc1ccc(S(=O)(=O)N(C)C[C@@H]2OCCCC[C@H](C)Oc3ccc(NS(=O)(=O)c4cn(C)cn4)cc3C(=O)N([C@H](C)CO)C[C@H]2C)cc1	1	.	.	.	.	.	.
CCCCCCCCCn1c2c(c(=N)c3c1CCC3)CCCC2	.	.	-3	2	20	.	.
O=C(C[C@H]1C=C[C@@H](NC(=O)c2ccncc2)[C@@H](CO)O1)NCC1CCCCC1	0	.	.	.	.	.	.
CNC[C@H]1Oc2cc(C#CCN(C)C)ccc2S(=O)(=O)N([C@@H](C)CO)C[C@@H]1C	0	.	.	.	.	.	.
SMILES	TcdB GH inh	PrPC TRFRET	FBA Mtb inh	GDH-TPI counter	Yp Topo-I inh	PrPC TRFRET cf	LD9 cytotox
C[C@@H]1CN([C@H](C)CO)C(=O)Cc2cc(NC(=O)CCN3CCOCC3)ccc2O[C@@H]1CN(C)S(=O)(=O)c1cccs1	-5	.	.	.	.	.	.
Cc1ccccc1C(=O)NNc1ccc(-c2csnn2)cc1	-1	25*	-1	-7	-5	14	7
Cc1cc2nc(N)sc2cc1C	.	36*	3	-4	-6	8	-3
CNC(=O)C[C@@H]1CC[C@@H]2[C@H](COC[C@@H](O)CN2C(=O)Nc2ccc3c(c2)OCO3)O1	-1	.	.	.	.	.	.
Cc1nc(SCC(=O)Nc2cc(C(N)=O)cc(C(N)=O)c2)c2c(C)c(C)sc2n1	1	85*	1	8	9	94*	2
COc1ccc(S(=O)(=O)N(C)C[C@@H]2Oc3ncc(C#Cc4ccccc4)cc3C(=O)N([C@H](C)CO)C[C@@H]2C)cc1	-1	.	.	.	.	.	.
